In PubChem BioAssay (NCATS):
Where “and” joins values, the source holds several entries; their conditions need not be identical. Equal entries are not always repeated. Records with an inconclusive call do not appear. Entries that show only a call come without a potency. Some compounds were tested as several samples or in several runs, with calls that do not always agree. Calls of active or inactive are those of the source. Calls come from the whole dose curve; as a rule, active = well fitted inhibition curve with a large enough effect in the repeat runs; inconclusive = weak or mixed curves; inactive = no such curve, though single readings can be large or run the other way.

Biological target: Cytochrome P450 2C9 (Homo sapiens) (UniProt P11712)
Sequence (P11712 whole entry, looked up): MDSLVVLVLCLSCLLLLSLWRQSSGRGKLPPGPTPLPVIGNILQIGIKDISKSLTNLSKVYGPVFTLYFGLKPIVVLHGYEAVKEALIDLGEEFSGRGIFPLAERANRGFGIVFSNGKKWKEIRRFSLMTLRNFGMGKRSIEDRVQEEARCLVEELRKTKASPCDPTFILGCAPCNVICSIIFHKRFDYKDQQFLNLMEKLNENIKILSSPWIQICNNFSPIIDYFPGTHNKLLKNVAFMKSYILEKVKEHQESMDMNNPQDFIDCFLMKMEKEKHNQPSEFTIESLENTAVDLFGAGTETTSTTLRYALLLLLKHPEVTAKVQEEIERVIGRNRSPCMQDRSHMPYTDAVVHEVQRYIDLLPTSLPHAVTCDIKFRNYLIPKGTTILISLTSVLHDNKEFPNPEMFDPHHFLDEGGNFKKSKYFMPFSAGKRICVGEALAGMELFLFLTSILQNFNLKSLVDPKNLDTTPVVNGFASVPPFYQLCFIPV
Assay: Cytochrome P450 family 2 subfamily C member 9 (CYP2C9) small molecule antagonists: luciferase biochemical (cell-free) qHTS assay (AID 1645842); note: nearly all actives have a fitted effect of over 55% in size
Details: P450-Glo CYP2C9 enzyme assay, luciferin luminescence; series mostly up to 57.4 µM
Method: National Center for Advancing Translational Sciences [NCATS] Assay Overview: Cytochrome P450 (CYP) enzymes are membrane-bound hemeproteins that play a key role in metabolism of drugs and xenobiotics. Assaying the effect of chemicals on CYP isozymes is useful to minimize the adverse drug reactions and toxicities in drug development process. Chemical compounds were tested for their effect on CYP enzyme activities by using P450-Glo (TM) screening systems (Promega Corporation, Madison, WI). These systems provide a luminescent method containing proluciferin substrates and are converted to luciferin products by CYP isozymes. The luciferin products formed are detected with a luciferin detection reagent, and the amount of light produced is proportional to CYP activity. P450-Glo (TM) CYP2C9 screening system (Catalog. No. V9790) was used to detect the compounds that interfere in CYP2C9 activity.
Assay Protocol Summary: Two ul of enzyme-substrate mix supplemented with 0.4% Bovine Serum Albumin was dispensed into medium binding white/solid 1536-well plates (Greiner Bio-One North America Inc., Monroe, NC) using a Flying Reagent Dispenser (FRD, Aurora Discovery, San Diego, CA). […] The assay plates were incubated at room temperature for 10 min. Then 2 ul of NADPH regeneration solution was added to each well of the assay plates using an FRD and incubated at 37C for 1 h. The reaction was stopped by adding 4 ul of detection reagent using an FRD and after 20 min incubation at room temperature, the luminescence signal was measured using a ViewLux plate reader (Perkin Elmer, Shelton, CT). Data were expressed as relative luminescence units.
Potency is the fitted concentration of half-maximal effect.

| Compound | Potency |
| --- | --- |
| CN1Cc2c(N)cccc2C(c2ccccc2)C1 (stereo not given) | inactive |
| OC[C@H]1O[C@@H](n2cnc3c2NC=NC[C@H]3O)C[C@@H]1O | inactive |
| CO[C@@H]1COCC[C@@H]1N[C@@H]1CC[C@@](C(=O)N2CCc3ncc(C(F)(F)F)cc3C2)(C(C)C)C1 | inactive |
| O=C(c1ccc(C#Cc2cccc(F)c2)cn1)N1CC2CC2C1 (stereo not given) | 23.9 µM (active) |
| Cc1ccc(C(=O)Nc2ccc(Oc3cc4cnn(C)c4cc3-c3cn[nH]c3)c(F)c2)c(=O)n1-c1ccc(F)cc1 | 2.68 µM (active) |
| CNC1CCN(C(Cc2cccc(-c3ccncc3)c2)C(=O)c2sc3c(F)ccc(F)c3c2Cl)CC1 (stereo not given) | 10.7 µM (active) |
| CCOC(=O)c1c(C)nn(-c2cccc([N+](=O)[O-])c2)c1C | 1.07 µM (active) |
| O=S(=O)(O)c1ccc2c(N=Nc3ccc(S(=O)(=O)O)c4ccccc34)c(O)c(S(=O)(=O)O)cc2c1 | 12 µM (active) |
| Nc1ncnc2c1ncn2[C@H]1CCCO1 | inactive |
| COC(=O)[C@H](CC1C=NC=N1)NCC12CC3CC(CC(C3)C1)C2 (stereo not given in full) | inactive |
| N#Cc1ccc2[nH]c(O)c(-c3ccc(CN4CCOCC4)cn3)c2c1 | inactive and 16.9 µM (active) |
| O=C(/C=C/c1c(C(=O)O)[nH]c2cc(Cl)cc(Cl)c12)Nc1ccccc1 | 21.3 µM (active) |
| O=C(CCCCc1ccc2ccccc2c1)C(F)(F)F | 9.52 µM (active) |
| Cc1nnc(C(C)C)n1C1CC2CCC(C1)N2CC[C@H](NC(=O)C1CCC(F)(F)CC1)c1ccccc1 (stereo not given in full) | inactive |
| O=C(NC[C@H](O)CN1CCc2ccccc2C1)c1cc(NC2COC2)ncn1 | inactive |
| C[C@@H]1[C@H](O)[C@@H](C)/C=C/C=C\C=C\C=C\C=C\C=C\C=C\[C@H](O[C@@H]2O[C@H](C)[C@@H](O)[C@H](N)[C@@H]2O)C[C@@H]2O[C@](O)(C[C@@H](O)C[C@@H](O)[C@H](O)CC[C@@H](O)C[C@@H](O)CC(=O)O[C@H]1C)C[C@H](O)[C@H]2C(=O)O (stereo in doubt) | inactive |
| Cc1cc(N2CCCCC2)nc2ccccc12 | inactive |
| CC1(C)OC(=O)C(OCC2CC2)=C1c1ccc(S(C)(=O)=O)cc1 | 13.5 µM (active) |
| CON(C)C(=O)N1N=C(c2cc(F)ccc2F)S[C@@]1(CCCN)c1ccccc1 | 3.01 µM (active) |
| CCOC(=O)c1ccc(N(C)c2csc(-c3ccccc3)n2)cc1 | 0.674 µM (active) |

| Compound | Potency |
| --- | --- |
| CNC(=O)Nc1ccc(OC)c(NC(=O)NC(=O)c2cc(F)c(F)cc2Cl)c1 | inactive |
| COc1cc2c(cc1OC)CN(C(=O)[C@@H](NCc1ccncc1)C(C)(C)C)CC2 | 1.69 µM (active) |
| CCCCNC(=O)[C@@H]1Cc2ccccc2N1C(=O)[C@@H](N)CC | inactive |
| O=C1CC(c2ccc([N+](=O)[O-])cc2)=NN1c1ccccc1 | 13.5 µM (active) |
| Cc1c(C)c2c(c(C)c1O)CC[C@@](C)(CCC[C@H](C)CCC[C@H](C)CCCC(C)C)O2 | inactive |
| CC(NCc1ccc(OCc2cccc(F)c2)cc1)C(N)=O (stereo not given) | inactive |
| CNC(=O)c1ccc(Nc2ncc(C(F)(F)F)c(NCc3nccnc3N(C)S(C)(=O)=O)n2)cc1 | 3.79 µM (active) |
| CCNC(=O)[C@H]1O[C@H](n2cnc3c(NCC(c4ccccc4)c4ccccc4)nc(C(=O)NCCNC(=O)NC4CCN(c5ccccn5)CC4)nc32)[C@H](O)[C@@H]1O | 3.79 µM (active) |
| NC(Cc1c[nH]c2ccccc12)C(=O)NC(CCC(=O)O)C(=O)O (stereo not given) | inactive |
| COc1ccc2cc(OCC3(C(=O)O)CN(C(=O)c4ccc(F)cc4)C3)ccc2c1 | 16.9 µM (active) |
| CC1(C)CCC(C)(C)c2cc3c(cc21)Sc1ccccc1N=C3c1ccc(C(=O)O)cc1 | inactive |
| O=C(c1ccccn1)c1cnn2c(-c3ccncc3)ccnc12 | 12 µM (active) |
| COC(=O)CCC(=O)CN | inactive |
| Cc1onc(-c2ccccc2)c1C(=O)N[C@@H]1C(=O)N2[C@@H]1SC(C)(C)[C@@H]2C(=O)O | inactive |
| CN(C)c1cccc(-c2c3c(=O)n(-c4ccccc4Cl)[nH]c3cc(=O)n2C)c1 | 5.35 µM (active) |
| Nc1nc(N)c2nc(CNc3ccc(C(=O)N[C@@H](CCC(=O)O)C(=O)O)cc3)cnc2n1 | inactive |
| O=C1N(CC2CCCCN2)CCN1c1ccccc1 (stereo not given) | inactive |
| CC(=O)OC(C)OC(=O)C(C)c1ccc(-c2ccccc2)c(F)c1 (stereo not given) | 9.77 µM (active) |
| FC(F)(F)c1cc(C(F)(F)F)c2ccc3nc(-c4nnco4)cn3c2n1 | inactive |
| CCOc1nc2cccc(C(=O)OCc3oc(=O)oc3C)c2n1Cc1ccc(-c2ccccc2-c2noc(O)n2)cc1 | 3.38 µM (active) |
